{"source": "PubChem BioAssay", "note": "For part of these data: Results with a measured potency or affinity are listed apart. Activity calls are given as the source filed them. Unless noted, the limit is not given here; nearly all actives have IC50 up to about 0.98 µM."}
{"tested_on": "not listed separately", "experiment": "inhibition of 3D7 malaria parasite growth – strain 3D7 (AID 2306; call rule not given here;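 also: 0% = DMSO wells and 100% = chloroquine plus artemisinin control wells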)", "settings": "P. falciparum 3D7 erythrocytic growth, LDH absorbance, 72 h; at 2 µM; stronger effect = higher value"}
{"smiles": "COc1ccccc1CC1CCCN(C2CCC(NC(=O)c3cc4ccccc4[nH]3)CC2)C1", "note": "(stereo unspecified)", "growth inhibition": "98% (active)"}
{"smiles": "COc1ccc2nccc([C@@H](O)CN3CCC(NC(=O)/C=C/c4cccc(NC(C)=O)c4)CC3)c2c1", "growth inhibition": "90% (active)"}
{"smiles": "c1ccc(-c2cc(NCc3cccc4ccccc34)c3[nH]ncc3n2)cc1", "growth inhibition": "93% (active)"}
{"smiles": "Cn1nc(-c2ccc(NC(=O)Nc3cc(C(F)(F)F)ccc3F)c(F)c2)c2cnc(NCCCn3ccnc3)nc21", "growth inhibition": "100% (active)"}
{"smiles": "COc1ccc2nccc(N3CCN(CCNCc4ccc5c(n4)NC(=O)CS5)CC3)c2c1", "growth inhibition": "97% (active)"}
{"smiles": "FC(F)(F)c1ccc2nc(-c3ccc(-c4cccc(CNCCc5ccncc5)c4)s3)[nH]c2c1", "growth inhibition": "100% (active)"}
{"smiles": "O=C(NCCCCN1CCC(c2ccc3c(c2OC(=O)c2ccc(NC(=O)c4ccc(Cl)cc4)cc2)CCCC3)CC1)c1ccc(NC(=O)c2ccc(Cl)cc2)cc1", "growth inhibition": "101% (active)"}
{"smiles": "NCCCCNc1cc(-c2ccnc(Nc3cccc(Cl)c3)n2)ccn1", "growth inhibition": "94% (active)"}
{"smiles": "CCCN1CCN(c2ccccc2NS(=O)(=O)c2ccc(C(=O)Nc3ccc(Cl)cc3)cc2)CC1", "growth inhibition": "84% (active)"}
{"smiles": "Cc1ccc(C(=O)Nc2ccc(Nc3ccnc4cc(-c5ccncc5)ccc34)cc2O)cc1", "growth inhibition": "97% (active)"}
{"smiles": "Cc1cc(NCCC(=O)NCc2cccc(F)c2)nc(NCCc2ccc(F)cc2)n1", "growth inhibition": "89% (active)"}
{"smiles": "Cc1ccc(Nc2nccc(NCC(O)c3cccc(C(F)(F)F)c3)n2)cc1", "note": "(stereo unspecified)", "growth inhibition": "99% (active)"}
{"smiles": "CC(C)NCc1ccc(-c2cccc(-c3nc4ccc(F)cc4[nH]3)c2)cc1", "growth inhibition": "101% (active)"}
{"smiles": "Cn1c2ccccc2c2c3ccccc3c(CNC(CO)(CO)CO)cc21", "growth inhibition": "96% (active)"}
{"smiles": "COc1ccc(CNCc2ccccc2)cc1-c1cccc(S(=O)(=O)NCCN2CCCC2)c1", "growth inhibition": "98% (active)"}
{"smiles": "CC(=O)Nc1nc(N)c2c(ccc3c2ccn3CC(C)C)n1", "growth inhibition": "94% (active)"}
{"smiles": "c1ccc2[nH]c(-c3ccc(-c4ccc(CN5CCN(c6ccncc6)CC5)cc4)cc3)nc2c1", "growth inhibition": "101% (active)"}
{"smiles": "O=C(NCc1cccc(CN2CCOCC2)c1)c1cc(Br)cc(N2CCN(c3ccncc3)CC2)c1", "growth inhibition": "99% (active)"}
{"smiles": "Cc1[nH]c(C)c(-c2ccc(-c3ccc(Cl)cc3)nc2)c(=O)c1Br", "growth inhibition": "97% (active)"}
{"smiles": "COCCn1c(-c2cccc(Cl)c2)nn(-c2ccc([N+](=O)[O-])cc2Cl)c1=S", "growth inhibition": "100% (active)"}
{"smiles": "O=C(Cn1c(CCc2cccc(F)c2F)cc(=O)c2ccccc21)N(Cc1ccc(-c2ccc(C(F)(F)F)cc2)cc1)C1CCN(CCO)CC1", "growth inhibition": "91% (active)"}
{"smiles": "COc1ccccc1NC(=O)CSc1nc2cccnc2n1-c1ccccc1OC", "growth inhibition": "94% (active)"}
{"smiles": "CC(C)N(Cc1cnc(N)c(C#N)n1)c1ccc(Cl)c(Cl)c1", "growth inhibition": "97% (active)"}
{"smiles": "c1cc(CNc2ncc(-c3ccsc3)c(-c3nccs3)n2)ccn1", "growth inhibition": "89% (active)"}
{"smiles": "Cc1ccccc1C1CCN(C2CCC(NC(=O)/C=C/c3ccccc3C(F)(F)F)CC2)CC1", "note": "(stereo unspecified)", "growth inhibition": "83% (active)"}
{"smiles": "FC(F)(F)c1ccc2nc(-c3ccc(-c4ccc(CNCC5CCCO5)cc4)cc3)[nH]c2c1", "note": "(stereo unspecified)", "growth inhibition": "101% (active)"}
{"target": "Calcium-dependent protein kinase 1 (Plasmodium falciparum (isolate 3D7)) (UniProt P62344)", "sequence (P62344 whole entry, looked up)": "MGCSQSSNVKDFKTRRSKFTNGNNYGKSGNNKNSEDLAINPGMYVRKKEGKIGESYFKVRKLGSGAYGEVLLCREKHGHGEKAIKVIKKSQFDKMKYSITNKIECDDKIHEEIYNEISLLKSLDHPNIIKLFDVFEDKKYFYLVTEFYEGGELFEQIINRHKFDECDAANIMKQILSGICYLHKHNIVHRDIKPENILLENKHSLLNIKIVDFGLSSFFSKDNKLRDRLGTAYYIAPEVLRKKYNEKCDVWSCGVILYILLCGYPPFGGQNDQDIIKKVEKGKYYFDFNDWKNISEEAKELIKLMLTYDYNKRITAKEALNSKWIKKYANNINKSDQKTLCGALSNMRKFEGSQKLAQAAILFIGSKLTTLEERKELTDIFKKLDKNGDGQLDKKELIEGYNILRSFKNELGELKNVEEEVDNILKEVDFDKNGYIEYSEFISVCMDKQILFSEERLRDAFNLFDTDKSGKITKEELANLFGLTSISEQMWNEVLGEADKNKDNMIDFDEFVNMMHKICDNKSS", "experiment": "PfCDPK1 kinase inhibitors, biochemical, TCAMS library (AID 1159585);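 also: inhibitors leave more ATP so luminescence rises with inhibition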", "settings": "recombinant PfCDPK1, Kinase-Glo ATP depletion luminescence"}
{"smiles": "CCN1CCC(N(Cc2ccc(-c3ccc(Cl)cc3)cc2)C(=O)Cn2c(CCc3cccc(F)c3F)cc(=O)c3ccccc32)CC1", "outcome": "inactive"}
{"smiles": "O=C(c1ccc(Cl)cc1)C1CCCN(C2CCN(CCc3ccccc3)CC2)C1", "note": "(stereo unspecified)", "outcome": "inactive"}
{"smiles": "N#Cc1ccc2c(c1)CCN(CCC1CCC(NC(=O)c3cc4cccc([N+](=O)[O-])c4[nH]3)CC1)C2", "note": "(stereo unspecified)", "outcome": "inactive"}
{"smiles": "CCCCNC(=O)C(C)NC(=O)c1ccc(O)c(-c2ccc(Cl)c(Cl)c2)c1", "note": "(stereo unspecified)", "outcome": "inactive"}
{"smiles": "CCN(CC)CCOc1ccc(C(O)(C#CC(O)(c2ccc(Br)cc2)c2ccc(OCCN(CC)CC)cc2)c2ccc(Br)cc2)cc1", "note": "(stereo unspecified)", "outcome": "inactive"}
{"smiles": "CC(=O)c1ccc(Nc2c(C(N)=O)cnc3cc(-c4c(C)noc4C)ccc23)cc1", "outcome": "inactive"}
{"smiles": "O=C(/C=C/c1c[nH]c2ccccc12)NCCCCCN1CCC(c2c[nH]c3ccccc23)CC1", "outcome": "inactive"}
{"smiles": "CN1CCCC1CCNCc1ccc(-c2ccc(CNCCc3ccccc3)cn2)cc1", "note": "(stereo unspecified)", "outcome": "inactive"}
{"smiles": "NC1=NC(c2ccccc2)(c2ccccc2)C(=O)N1Cc1ccc(-c2cccnc2)cc1", "outcome": "inactive"}
{"smiles": "CCCCCCNC(=O)C1Cc2c([nH]c3ccc(C)cc23)C2(CCN(Cc3ccccc3)CC2)N1", "note": "(stereo unspecified)", "outcome": "inactive"}
{"smiles": "Cc1ccc2nc(C)cc(NN=CC=Cc3ccccc3)c2c1", "outcome": "inactive"}
{"smiles": "CCOc1c(CNCCCNc2cc(=O)c3ccccc3[nH]2)cc(I)cc1OC", "outcome": "inactive"}
{"smiles": "CC(=O)CSC(C=Cc1ccc(N(C)C)cc1)=Nc1ccccc1", "outcome": "inactive"}
{"smiles": "N#Cc1ccc(N(CCOc2ccc3c(c2)CCC(=O)N3)Cc2ccccc2C(F)(F)F)cc1C(F)(F)F", "outcome": "inactive"}
{"smiles": "COc1ccccc1CC1CCCN(C2CCC(NC(=O)c3cc4ccccc4[nH]3)CC2)C1", "note": "(stereo unspecified)", "outcome": "inactive"}
{"smiles": "COc1ccc2nccc([C@@H](O)CN3CCC(NC(=O)/C=C/c4cccc(NC(C)=O)c4)CC3)c2c1", "outcome": "inactive"}
{"smiles": "c1ccc(-c2cc(NCc3cccc4ccccc34)c3[nH]ncc3n2)cc1", "outcome": "inactive"}
{"smiles": "Cn1nc(-c2ccc(NC(=O)Nc3cc(C(F)(F)F)ccc3F)c(F)c2)c2cnc(NCCCn3ccnc3)nc21", "outcome": "inactive"}
{"smiles": "COc1ccc2nccc(N3CCN(CCNCc4ccc5c(n4)NC(=O)CS5)CC3)c2c1", "outcome": "inactive"}
{"smiles": "FC(F)(F)c1ccc2nc(-c3ccc(-c4cccc(CNCCc5ccncc5)c4)s3)[nH]c2c1", "outcome": "inactive"}
{"smiles": "O=C(NCCCCN1CCC(c2ccc3c(c2OC(=O)c2ccc(NC(=O)c4ccc(Cl)cc4)cc2)CCCC3)CC1)c1ccc(NC(=O)c2ccc(Cl)cc2)cc1", "outcome": "inactive"}
{"smiles": "NCCCCNc1cc(-c2ccnc(Nc3cccc(Cl)c3)n2)ccn1", "outcome": "inactive"}
{"smiles": "CCCN1CCN(c2ccccc2NS(=O)(=O)c2ccc(C(=O)Nc3ccc(Cl)cc3)cc2)CC1", "outcome": "inactive"}
{"smiles": "Cc1ccc(C(=O)Nc2ccc(Nc3ccnc4cc(-c5ccncc5)ccc34)cc2O)cc1", "outcome": "inactive"}
{"smiles": "Cc1cc(NCCC(=O)NCc2cccc(F)c2)nc(NCCc2ccc(F)cc2)n1", "outcome": "inactive"}
{"smiles": "Cc1ccc(Nc2nccc(NCC(O)c3cccc(C(F)(F)F)c3)n2)cc1", "note": "(stereo unspecified)", "outcome": "inactive"}
{"smiles": "CC(C)NCc1ccc(-c2cccc(-c3nc4ccc(F)cc4[nH]3)c2)cc1", "outcome": "inactive"}
{"smiles": "Cn1c2ccccc2c2c3ccccc3c(CNC(CO)(CO)CO)cc21", "outcome": "inactive"}
{"smiles": "COc1ccc(CNCc2ccccc2)cc1-c1cccc(S(=O)(=O)NCCN2CCCC2)c1", "outcome": "inactive"}
{"smiles": "CC(=O)Nc1nc(N)c2c(ccc3c2ccn3CC(C)C)n1", "outcome": "inactive"}
{"smiles": "c1ccc2[nH]c(-c3ccc(-c4ccc(CN5CCN(c6ccncc6)CC5)cc4)cc3)nc2c1", "outcome": "inactive"}
{"smiles": "O=C(NCc1cccc(CN2CCOCC2)c1)c1cc(Br)cc(N2CCN(c3ccncc3)CC2)c1", "outcome": "inactive"}
{"smiles": "Cc1[nH]c(C)c(-c2ccc(-c3ccc(Cl)cc3)nc2)c(=O)c1Br", "outcome": "inactive"}
{"smiles": "COCCn1c(-c2cccc(Cl)c2)nn(-c2ccc([N+](=O)[O-])cc2Cl)c1=S", "outcome": "inactive"}
{"smiles": "O=C(Cn1c(CCc2cccc(F)c2F)cc(=O)c2ccccc21)N(Cc1ccc(-c2ccc(C(F)(F)F)cc2)cc1)C1CCN(CCO)CC1", "outcome": "inactive"}
{"smiles": "COc1ccccc1NC(=O)CSc1nc2cccnc2n1-c1ccccc1OC", "outcome": "inactive"}
{"smiles": "CC(C)N(Cc1cnc(N)c(C#N)n1)c1ccc(Cl)c(Cl)c1", "outcome": "inactive"}
{"smiles": "c1cc(CNc2ncc(-c3ccsc3)c(-c3nccs3)n2)ccn1", "outcome": "inactive"}
{"smiles": "Cc1ccccc1C1CCN(C2CCC(NC(=O)/C=C/c3ccccc3C(F)(F)F)CC2)CC1", "note": "(stereo unspecified)", "outcome": "inactive"}
{"smiles": "FC(F)(F)c1ccc2nc(-c3ccc(-c4ccc(CNCC5CCCO5)cc4)cc3)[nH]c2c1", "note": "(stereo unspecified)", "outcome": "inactive"}
